# Menin-MLL TR inh: menin-MLL binding inhibition, Texas Red mutant peptide. Potency, µM (titrated, usually from 61.6 µM), for the others: top-dose FP activity change, negative = inhibition, usual class: inhibitors. 270,000 tested, 0.23% active. AID 1768. O00255. Menin + Texas Red MLL mutant peptide, fluorescence polarization; active means well fitted inhibition curve with a large enough effect in the polarisation, with a control signal flat, not every such curve was filed as active; inconclusive means small, poorly fitted or top-dose-only effect, or effect the other way, or a change in a side signal; inactive means no such curve, though single readings can be large or run the other way; the % refers to the polarisation; further: potency means the concentration at half of the fitted maximal effect; % of control where 0% means no effect
# Menin-MLL FL inh: menin-MLL binding inhibition, fluorescein peptide | Fluorescence polarization, fluorescein-MLL peptide displacement from menin | FP activity change, % at 61.4 µM | 290,000 tested, under 10 active; active means well fitted curve in the direction sought with a large enough effect in the polarisation, not every such curve was filed as active; inconclusive means small, poorly fitted or top-dose-only effect, or effect the other way, or a change in a side signal; inactive means no such curve, though single readings can be large or run the other way; the % refers to the polarisation; further: % of control where 0% means no effect
# RGS4 inhibitor: human RGS4 inhibition | P49798 | Transcreener GDP fluorescence polarization, RGS4-accelerated GTP hydrolysis | Potency, µM (top dose mostly 114 µM), without a hit: at the highest dose activity change, negative = inhibition, hits mostly inhibitors | 390,000 tested, 0.039% active | AID 504845; further: potency means the concentration at half of the fitted maximal effect; on the % scale 0 is the no-effect control and ±100 the full control effect; nearly all actives have a fitted effect of over 75% in size
#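 MLSMR compounds (23 nl, pin-transferred) preincubated 10 min at room temperature with a 500nM (2x) first reagent, then RGS4 at 900nM (2x) plus Transcreener GDP mix added; fluorescence polarization (620/688 nm) read before and after 90 min at 30 °C.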
# ERG Ets-DNA blk: blocks human ERG Ets domain binding to DNA | P11308 | fluorescence polarization, His-ERG Ets domain / labelled DNA | Potency, µM (top dose mostly 76.9 µM), for inactives: at the top dose FP activity, negative = inhibition, most hits filed as inhibitors | 370,000 tested, 0.028% active | AID 624246; active means well fitted inhibition curve with a large enough effect in the polarisation, with a control signal flat; inconclusive means small, poorly fitted or top-dose-only effect, or effect the other way, or a change in a side signal; inactive means no such curve, though single readings can be large or run the other way; the % refers to the polarisation;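 further: polarization taken with two DNA probes labelled with fluorescein and Texas red; potency means the concentration at half of the fitted maximal effect; % of control where 0% means no effect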
#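 His-tagged ERG Ets domain (1 uM in the protein solution; 300mM KCl, 50mM Tris-HCl, 1mM EDTA, 1mM DTT, pH 7.5) received compound, then a probe mix of 5 nM fluorescein-DNA and 100nM Texas-615-DNA. Fluorescence polarization was read for both dyes.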
# CXXC DNA block: MLL CXXC-DNA interaction inhibition; Q03164; MLL-CXXC / FITC-HOXA9 DNA fluorescence polarization; Potency, µM (series often up to 115 µM), for the others: at the top dose activity change, negative = inhibition, actives largely listed as inhibitors; 290,000 tested, 0.037% active; AID 2662; active means well fitted inhibition curve with a large enough effect in the polarisation, with a control signal flat, not every such curve was filed as active; inconclusive means small, poorly fitted or top-dose-only effect, or effect the other way, or a change in a side signal; inactive means no such curve, though single readings can be large or run the other way; the % refers to the polarisation; further: potency means the concentration at half of the fitted maximal effect
#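 Purified MLL-CXXC (added from a 7 uM solution) was preincubated 5 min at ambient with pinned compounds in 50 mM Tris-HCl pH 7.5, 50 mM NaCl, 1 mM DTT, 0.05% BSA. Fluorescein-labeled HOX-A9 DNA (50 nM solution) followed, 30 min, then polarization read.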
# TSG101-PTAP inh: blocks PTAP/TSG101 interaction to inhibit HIV-1 budding | Q99816 | Fluorescence polarization, FITC-PTAP peptide / Tsg101 binding | Potency, µM (doses to about 115 µM), for inactives: top-dose activity change, negative = inhibition, usual class: inhibitors | 340,000 tested, under 10 active | AID 493005; active means well fitted inhibition curve with a large enough effect in the main read-out, with a control signal flat, not every such curve was filed as active; inconclusive means small, poorly fitted or top-dose-only effect, or effect the other way, or a change in a side signal; inactive means no such curve, though single readings can be large or run the other way; further: potency means the concentration at half of the fitted maximal effect; % of control where 0% means no effect
#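 Steps: Tsg101 binding domain dispensed (10 uM final), compounds pinned in DMSO, FITC-labeled PTAP-motif peptide added (50 nM final); after 20 min binding at room temperature, polarization measured.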
# MLL CXXC FP-Fl: inhibitors of human MLL CXXC domain-DNA interaction; Potency, µM (titrated, usually from 345 µM), without a hit: at the top dose activity change, negative = inhibition, usual class: inhibitors; 200 tested, 70% active; shares compounds with CXXC DNA block; MLL CXXC-DNA binding, fluorescein FP; further: potency means the concentration at half of the fitted maximal effect; nearly all actives have a fitted effect of over 80% in size
# MLL CXXC FP-TR: inhibitors of human MLL CXXC domain-DNA interaction, Texas Red format. shares compounds with CXXC DNA block. MLL CXXC-DNA binding, Texas Red fluorescence polarization. Potency, µM (series often up to 345 µM), without a hit: at the highest dose activity change, negative = inhibition, hits mostly inhibitors. 200 tested, 40% active; further: potency means the concentration at half of the fitted maximal effect; on the % scale 0 is the no-effect control and ±100 the full control effect; nearly all actives have a fitted effect of over 75% in size
# MLL CXXC TRF: MLL CXXC-DNA interaction inhibition, HTRF readout | shares compounds with CXXC DNA block | MLL CXXC-DNA binding, HTRF, biochemical | Potency, µM (top dose mostly 172 µM), without a hit: at the highest dose activity change, negative = inhibition, most hits filed as inhibitors | 210 tested, 30% active | AID 624162; further: on the % scale 0 is the no-effect control and ±100 the full control effect; nearly all actives have a fitted effect of over 80% in size
# Active calls of the source: *; ? = inconclusive; . = no result shown; [ ] = remark or other dose. Many of the other results were omitted from the sample, so hits are more common in it than they were. Unless noted, the call rests on the fitted dose curve; in most records, active means well fitted inhibition curve with a large enough effect; inconclusive means small, poorly fitted or top-dose-only effect; inactive means no such curve, though single readings can be large or run the other way.
SMILES,Menin-MLL TR inh,Menin-MLL FL inh,RGS4 inhibitor,ERG Ets-DNA blk,CXXC DNA block,TSG101-PTAP inh,MLL CXXC FP-Fl,MLL CXXC FP-TR,MLL CXXC TRF
COc1ccc(C=C2C(=O)c3ccccc3C2=O)cc1O,?,20.6,1.3%,4.1%,?,-2.2%,.,.,.
COC(=O)c1ccc(N2NC(=O)/C(=C/c3ccc(-c4ccc(Cl)c(C(=O)O)c4)o3)C2=O)cc1,?,12.9,-15.5%,3.6%,?,-3.0%,.,.,.
Cc1ccc(N2NC(=O)/C(=C/c3ccc(-c4ccc(Cl)c(C(=O)O)c4)o3)C2=O)cc1C,?,-1.6,13.0%,-5.4%,?,-1.7%,.,.,.
COC(=O)C1(C(=O)OC)CC2=CCC3C(=O)N(c4ccccc4)C(=O)C3C2Cc2ccccc2[C@@H]1C[N+](=O)[O-] (stereo not given in full),-11.0%,0.3,.,.,.,.,.,.,.
COc1ccc(CCn2c(=S)[nH]c(=O)c3nccnc32)cc1OC,.,.,11.0%,.,.,.,.,.,.
COC(C(=O)C(O)C(C)O)C1Cc2cc3cc(OC4CC(OC5CC(O)C(O)C(C)O5)C(O)C(C)O4)c(C)c(O)c3c(O)c2C(=O)C1OC1CC(OC2CC(OC3CC(C)(O)C(O)C(C)O3)C(O)C(C)O2)C(O)C(C)O1 (stereo not given),-6.3%,?,.,.,?,.,.,.,72.1%
C=C(CC[C@@H](C)[C@H]1CCC2[C@]1(C)CC[C@]13C[C@@]14CCC(OC(=O)/C=C/c1ccc(O)c(OC)c1)C(C)(C)[C@@H]4CC[C@@]23C)C(C)C (stereo not given in full),23.2%,0.3,.,.,8.0%,.,.,.,.
O=C1/C(=N\S(=O)(=O)c2cccs2)C([n+]2ccc(CCCc3ccccc3)cc2)=C([O-])c2ccccc21,.,-18.8,11.0%,-0.2%,-28.6%,-3.6%,.,.,.
COc1ccc2c(c1)CCC1C2CC[C@@]2(C)C1CC[C@@H]2NCCCCCCN1C(=O)CCC1=O (stereo not given in full),.,.,-6.1%[56.9 µM],.,.,.,.,.,.
COc1cc(C=C2C(=O)c3ccccc3C2=O)ccc1O,.,13.1,14.2%,6.3%,?,-9.7%,28.3µM*,?,50.7%
CC(C)[C@@H]1NC(=O)[C@H](CCCCN)NC(=O)[C@@H](Cc2c[nH]c3ccccc23)NC(=O)[C@H](Cc2ccc(O)cc2)NC(=O)[C@@H](NC(=O)[C@H](N)Cc2ccccc2)CSSC[C@@H](C(=O)N[C@@H](Cc2c[nH]c3ccccc23)C(N)=O)NC1=O,2.6%,-0.3,.,.,.,.,.,.,.
CC1(C)CC(=O)C(C(C2=C(O)CC(C)(C)CC2=O)c2ccc(Br)s2)C(=O)C1 (stereo not given),24.2%,5.0,?,4.6%,?,0.1%,40µM*,37.3%,15.3µM*
CCC(C)c1ccc(NC(=O)Nc2cccnc2)cc1 (stereo not given),?,-6.3,-16.1%,-1.6%,?,-6.7%,-6.8%,?,0.7%
CCN(CC)c1ccc2cc(-c3nc(-c4ccc(OC)cc4)cs3)c(=O)oc2c1,21.0%,?,-24.3%,?,?,?,0.448µM*,?,-5.4%
COc1cccc2c1C(=O)c1c(O)c3c(c(O)c1C2=O)CC(O)(C(=O)CO)CC3OC1CC(N(C)C)C(O)C(C)O1 (stereo not given),.,.,-14.1%,?,.,?,.,.,.
CO[C@H](C(=O)[C@@H](O)[C@@H](C)O)C1Cc2cc3cc(O[C@H]4C[C@@H](O[C@H]5C[C@@H](O)[C@H](O)[C@@H](C)O5)[C@@H](O)[C@@H](C)O4)c(C)c(O)c3c(O)c2C(=O)[C@H]1O[C@H]1C[C@@H](O[C@H]2C[C@@H](O[C@H]3C[C@](C)(O)[C@H](O)[C@@H](C)O3)[C@H](O)[C@@H](C)O2)[C@H](O)[C@@H](C)O1 (stereo not given in full),-8.4%,?,.,.,39.8µM*,.,25.9%,17.4%,83.0%
O=C1NN(c2ccccc2)C(=O)/C1=C/c1ccc(-c2ccc(C(=O)O)cc2)o1,?,21.6,-0.9%,-1.5%,31.6µM*,-9.0%,89.5µM*,142µM*,?
C=CC[C@](C)(Nc1ccc(OC)cc1)C(=O)OCC,0.0%,0.9,.,.,.,.,.,.,.
CC(C)c1nnc(NC(=O)c2cc3cc(Br)ccc3oc2=O)s1,.,3.7,-3.2%,0.9%,?,-0.9%,7.5%,-6.0%,34.2%
CC(=O)[C@]1(O)Cc2c(O)c3c(c(O)c2[C@@H](O[C@H]2C[C@H](N)[C@H](O)[C@H](C)O2)C1)C(=O)c1c(O)cccc1C3=O,?,?,.,.,?,.,6.33µM*,22.5µM*,255.4%
CC(=O)[C@]1(O)Cc2c(O)c3c(c(O)c2[C@@H](O[C@H]2C[C@H](N)[C@H](O)[C@H](C)O2)C1)C(=O)c1ccccc1C3=O,?,?,?,3.16µM*,?,?,2µM*,100µM*,116.7%
CC1=NOC(=O)/C1=C\c1ccc(-c2ccc(Cl)c(C(=O)O)c2)o1,39.4%,18.9,?,23.4%,?,-0.4%,20µM*,89.5µM*,48.5µM*
Cc1nc(N=Nc2cc(S(=O)(=O)O)c3cc([N+](=O)[O-])cc(S(=O)(=O)O)c3c2)c(COP(=O)(O)O)c(C=O)c1O,?,3.2,-11.4%[56.9 µM],.,31.6µM*,.,17.9µM*,35.6µM*,15.3µM*
Cc1cc2nc3c(=O)[nH]c(=O)nc-3n(CC(O)C(O)C(O)CO)c2cc1C (stereo not given),-2.4%,?,.,.,.,.,.,.,.
